In PubChem BioAssay one finds z-score data, which are given here for 36 compounds.

Unmarked numbers belong to inactive results. Calls of active or inactive are those of the source.

A short description of this experiment: basal S. cerevisiae growth modulation, no modifier, primary screen, OD600, strain BY4716, 24 h, basal condition (AID 1173). The note with it: OD600, 24 h, higher = more signal, called active from +8 up or from −8 down.
Take `N#Cc1ccc(NN2C(C(O)c3ccccc3)C=CC3C(=O)N(c4ccccc4)C(=O)C32)cc1` (stereo unspecified): the z-score was -1.47.

Consider `O=C(NCc1ccccc1)[C@]1(Cc2ccccc2)N=C(c2ccc(OCCCO)cc2)O[C@@H]1c1ccccc1`, for which the z-score was 1.41.

As for `CC(C)CCC[C@@H](C)[C@H]1CC[C@@]2(C)C3=C(CC[C@]12C)[C@@]1(C)CC[C@H](OC(=O)C(C)(C)C)C(C)(C)C1CC3` (stereo partly specified), the z-score is -0.743.

Consider `NC(=O)NCC#Cc1ccc2c(c1)[C@]1(C(=O)N2)[C@H](c2ccc(OCCO)cc2)N2[C@H](c3ccccc3)[C@H](c3ccccc3)OC(=O)[C@H]2[C@@H]1C(=O)N1CCCCCCC1`, for which the z-score was 1.64.

Regarding `[N-]=[N+]=Nc1ccccc1[C@H]1OC(c2ccc(OCCCO)cc2)=N[C@@]1(Cc1ccccc1)C(=O)NCc1ccccc1`, the z-score was -1.95.

In the case of `COCCOC(=O)N1C(=O)[C@@]2(c3cc(C#CCC(C(=O)OC)C(=O)OC)ccc31)[C@H](C(=O)N1CCCCCCC1)[C@H]1C(=O)O[C@H](c3ccccc3)[C@H](c3ccccc3)N1[C@@H]2c1ccc(O)cc1`, the z-score was -0.0861.

For the compound `C=CC[C@]1(C(=O)NCC(O)CO)N=C(c2ccc(OCCCO)cc2)O[C@H]1c1ccccc1N=[N+]=[N-]` (stereo partly specified), the z-score is -0.746.

For `O=C(Nc1cc(Br)ccc1C(=O)NCc1cccc(O)c1)c1ccccc1`, the z-score is -0.887.

Consider `CC1CC/C=C\[C@H]2OC34C=CCN(c5ccc(Cl)cc5)C(=O)[C@H]3N(C(CO)C(C)C)C(=O)[C@]4(C)C2C(=O)O1` (stereo partly specified), for which the z-score is -0.432.

Consider `CC1=C2[C@@H](CCc3ccccc3)OB(O)C[C@@H]2[C@@H]2C(=O)C=CC(=O)[C@@H]2C1`, for which the z-score is -17.6 (active).

In the case of `[N-]=[N+]=NCc1ccccc1C[C@]1(C(=O)NCCN2CCOCC2)COC(c2ccc(OCCCO)cc2)=N1`, the z-score was -1.36.

Regarding `COc1ccc(CCNC(=O)[C@@H]2c3ccccc3C(=O)N(Cc3ccccc3)[C@H]2c2ccc(CO)cc2)cc1`, the z-score was -0.996.

As to `C=CC[C@@]1(C(=O)NCC(O)CO)N=C(c2ccc(OCCCO)cc2)O[C@@H]1c1ccccc1` (stereo partly specified), the z-score is -2.05.

As for `CO[C@H]1O[C@H](CO)[C@@H](OC(=O)Nc2cccc(F)c2)[C@H](OC(=O)Nc2ccc3c(c2)OCO3)[C@H]1OC(=O)Nc1ccc2c(c1)OCO2`, the z-score was 1.55.

`COc1ccc(C#Cc2ccc3c(c2)[C@]2(C(=O)N3)[C@H](c3ccc(OCCO)cc3)N3[C@H](c4ccccc4)[C@H](c4ccccc4)OC(=O)[C@H]3[C@@H]2C(=O)N2CCN(c3ncccn3)CC2)cc1`: the z-score was 1.56.

Consider `COCC(=C=CC[C@@H](O)c1ccccc1OCCO)C[C@@H](O)c1ccccn1`, for which the z-score is -1.42.

`CCCN1C(=O)[C@@]2(Cc3ccccc3)N=C(c3ccc(OCCCO)cc3)O[C@H]2c2ccccc21`: the z-score was -2.03.

Consider `NC(=O)NCC#Cc1ccc2c(c1)[C@]1(C(=O)N2)[C@H](c2ccc(OCCO)cc2)N2[C@H](c3ccccc3)[C@H](c3ccccc3)OC(=O)[C@H]2[C@@H]1C(=O)N1CCN(c2ncccn2)CC1`, for which the z-score is 1.04.

Consider `C=CCC(OC(C)=O)[C@@H]1[C@@H](N(Cc2cccc3ccccc23)C(=O)c2ccc(C)cc2)c2cc(OCCCO)ccc2N1C(=O)c1ccc2ccccc2c1` (stereo partly specified), for which the z-score was -0.0786.

With `COc1ccc([Si](C)(C)[C@@H]2[C@@H](CC(=O)N(CCO)Cc3ccccc3)O[C@]3(C(=O)N(Cc4ccc(N5CCOC5=O)cc4)c4ccccc43)[C@H]2C)cc1`, the z-score was 0.613.

For `COc1ccccc1CN1C(=O)c2ccccc2[C@](Cc2ccccc2I)(C(=O)NCCN2CCOCC2)[C@@H]1c1ccc(CO)cc1`, the z-score is -0.261.

Regarding `CN(C)CCCN1C(=O)[C@@]2(Cc3ccccc31)c1ccccc1C(=O)N(Cc1ccccc1)[C@H]2c1ccc(CO)cc1`, the z-score is 0.225.

As to `Cc1ccc(S[C@]2(C(=O)O)CC(=O)N(Cc3ccccc3C(F)(F)F)[C@@H]2c2ccc(CO)cc2)cc1`, the z-score is -0.0891.

With `CCOC(=O)C1=CC[C@@H](c2ccccc2)N(S(=O)(=O)c2ccc(C)cc2)[C@H]1C=C(C)C`, the z-score is 2.78.

For the compound `COCCOC(=O)N1C(=O)[C@@]2(c3cc(C#CCNC(N)=O)ccc31)[C@H](C(=O)N1CCCCCCC1)[C@H]1C(=O)O[C@H](c3ccccc3)[C@H](c3ccccc3)N1[C@@H]2c1ccc(OCCO)cc1`, the z-score was 0.971.

For `CC(C)CNC(=O)[C@@]1(C)c2ccccc2C(=O)N(Cc2ccccc2)[C@H]1c1ccc(CO)cc1`, the z-score is -0.11.

On to `C=CCC(OC(C)=O)[C@@H]1[C@@H](N(Cc2ccc(-c3ccccc3)cc2)C(=O)c2cccc3ccccc23)c2cc(OCCCO)ccc2N1C(=O)c1ccc2ccccc2n1` (stereo partly specified), for which the z-score was -0.953.

For `COc1ccc([Si](C)(C)[C@@H]2[C@@H](CCO)O[C@]3(C(=O)N(Cc4ccccc4)c4ccc(N5C(=O)COc6ccccc65)cc43)[C@H]2C)cc1`, the z-score is 2.09.

`C=C(COC)/C(=C/C[C@@H](OC(=O)c1ccncc1)c1cccc(OCCO)c1)c1cc(C(=O)OC)ccc1OC`: the z-score is -18.2 (active).

Take `O=C1NC(=O)C2C1C=CC(C(O)c1ccc3c(c1)OCO3)N2Nc1ccc(Cl)cc1Cl` (stereo unspecified): the z-score was -14 (active).

For the compound `[N-]=[N+]=NCc1ccccc1C[C@@]1(C(=O)NCCN2CCOCC2)N=C(c2ccc(OCCCO)cc2)O[C@@H]1c1ccccc1CN=[N+]=[N-]`, the z-score is 0.326.

For the compound `C[N+](C)(C)CCCCCCNC(=O)[C@@H]1C[C@@H]2C(=O)NCC(=O)N2[C@@H]1c1ccc(O)cc1`, the z-score is 0.0566.

For `COC(=O)[C@@]1(Cc2ccccc2N=[N+]=[N-])N=C(c2ccc(OCCCO)cc2)O[C@H]1c1ccccc1`, the z-score is -0.642.

Turning to `COCCOC(=O)N1C(=O)[C@@]2(c3cc(C#Cc4ccc(OC)cc4)ccc31)[C@H](C(=O)N1CCc3cc(OC)c(OC)cc3C1)[C@H]1C(=O)O[C@H](c3ccccc3)[C@H](c3ccccc3)N1[C@@H]2c1ccc(OCCO)cc1`, the z-score is 1.39.

Turning to `O=C1O[C@H](c2ccccc2)[C@H](c2ccccc2)N2[C@H]1[C@@H](C(=O)N1CCCCCCC1)[C@]1(C(=O)Nc3ccc(C#CCCO)cc31)[C@H]2c1ccc(OCCO)cc1`, the z-score was 0.905.

Regarding `CCCC[C@H]1OB(O)C[C@H]2C1=C(COc1ccccc1)Cn1c(=O)n(-c3ccccc3)c(=O)n12`, the z-score was -6.02.
